Screening results deposited in PubChem by National Center for Advancing Translational Sciences (NCATS).
A selection: hits, their analogues and other compounds. The true share with any hit is near 10%.
PNC inhibitor = High Content Assay for Compounds that inhibit the Assembly of the Perinucleolar Compartment; PC3M PTB-GFP, PNC prevalence imaging, 16 h; stronger effect = lower value; activity change (PNC), negative = inhibition, % at 10 µM; 140,000 tested, 3.1% active;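 active = readout at or below -70, meaning at least 70% loss of cells showing the perinucleolar compartment, a nuclear body marking cancer cells; inconclusive = readout between -30 and a set limit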;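 note: plate controls were DMSO wells for no effect and camptothecin positive control wells for full effect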
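Read-out is percentage of cells bearing a perinucleolar compartment, from automated 20x imaging of fixed, Hoechst-stained PC3M PTB-GFP cells. Cells were seeded 4 h, then exposed 16 h to compound (23 nl of library stock) in duplicate plates.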
12-hLO inh = qHTS Assay for Inhibitors of 12-hLO (12-human lipoxygenase); Polyunsaturated fatty acid lipoxygenase ALOX12 (Homo sapiens), P18054; purified 12-hLO, xylenol orange hydroperoxide absorbance; Potency, µM (titrated, usually from 57.1 µM), without a hit: at the top dose activity change, negative = inhibition, actives largely listed as inhibitors; 150,000 tested, 0.12% active; AID 1452, 2008; active = well fitted inhibition curve with a large enough effect; inconclusive = small, poorly fitted or top-dose-only effect; note: potency is the fitted concentration of half-maximal effect; nearly all actives have a fitted effect of over 55% in size
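Hydroperoxide output read as Fe(III)-xylenol orange absorbance, 573-to-405 nm ratio, after 30 min reaction with 40 uM arachidonic acid. Enzyme: 150 nM purified human 12hLO, 15 min compound preincubation; 25 mM Hepes pH 7.0, room temperature.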
HPGD inh = qHTS Assay for Inhibitors of HPGD (15-Hydroxyprostaglandin Dehydrogenase). AID 894, 2007. 15-hydroxyprostaglandin dehydrogenase [NAD(+)] (Homo sapiens), P15428. Potency, µM, for the others: top-dose activity change, negative = inhibition, actives largely listed as inhibitors. 150,000 tested, 4.3% active. purified HPGD, NADH fluorescence kinetic, PGE2 substrate; note: potency is the fitted concentration of half-maximal effect
Target sequence (P15428 whole entry, looked up): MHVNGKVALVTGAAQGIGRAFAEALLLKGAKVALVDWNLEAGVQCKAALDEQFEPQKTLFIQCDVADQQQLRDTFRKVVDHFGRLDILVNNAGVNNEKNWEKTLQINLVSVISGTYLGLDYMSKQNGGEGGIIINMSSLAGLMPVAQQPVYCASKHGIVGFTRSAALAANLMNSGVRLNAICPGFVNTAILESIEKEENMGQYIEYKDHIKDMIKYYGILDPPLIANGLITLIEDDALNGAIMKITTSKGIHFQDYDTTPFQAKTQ
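NADH formation kinetics: reaction with 30 uM PGE2 and 1 mM NAD+ (final), 20 nM enzyme, Tris-HCl pH 8 with Tween 20, after 15 min compound preincubation at room temperature. Fluorescence change, last versus first of five reads.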
Lamin A splicing = qHTS Assay for Modulators of Lamin A Splicing | HeLa LMNA splicing GFP/RFP minigene ratio, 48 h | Potency, µM (series often up to 46.1 µM), for inactives: at the highest dose ratio change, negative = inhibition, hits mostly inhibitors | 200,000 tested, 0.01% active | AID 1487, 2009; active = well fitted inhibition curve with a large enough effect in the signal ratio, with a control signal flat, not every such curve was filed as active; inconclusive = small, poorly fitted or top-dose-only effect, or effect the other way, or a change in a side signal; the % refers to the signal ratio; note: potency is the fitted concentration of half-maximal effect
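S3 HeLa cells stably expressing lamin A-EGFP splicing minigene plus DsRed2, 600 cells/well, 48 h compound exposure at 37C. Laser-scanning cytometry; analysed as GFP (500-530 nm)/RFP (575-640 nm) total intensity ratio; 0.5% DMSO vehicle.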
ALDH1A1 block = qHTS Assay for Inhibitors of Aldehyde Dehydrogenase 1 (ALDH1A1). AID 1030, 2008. 220,000 tested, 7.3% active. Potency, µM (top dose mostly 75.3 µM), inactives show top-dose activity, negative = inhibition, actives largely listed as inhibitors. Purified ALDH1A1, NADH fluorescence, propionaldehyde substrate;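 note: potency is the fitted concentration of half-maximal effect; plate controls were no enzyme wells and a reference inhibitor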
* marks the source's active call; other numbers are inactive results; [ ] = another dose, or the depositor's remark. Unless noted, calls come from the whole dose curve; as a rule, active = well fitted inhibition curve with a large enough effect (not every such curve was filed as active); inconclusive = small, poorly fitted or top-dose-only effect, or another doubt; inactive = no such curve, though single readings can be large or run the other way. Unless noted, % is set by controls: 0 for no effect and ±100 for the full control effect.

For COc1cc(/C=C(\C#N)C(N)=O)cc(CSc2nc3ccccc3s2)c1O the results were 12-hLO inh -8%, HPGD inh 40µM* and ALDH1A1 block inconclusive.
For O=C(Cn1nnc(-c2ccc(CN3CCOCC3)cc2)n1)N(c1ccccc1)c1ccccc1 the results were Lamin A splicing inconclusive and ALDH1A1 block 11µM*.
For CC(C)N1C(=S)N(Cc2ccco2)C(=O)C1CC(=O)Nc1ccccc1 (centres undefined) the results were Lamin A splicing 5%[46 µM] and ALDH1A1 block inconclusive.
Screening CCOC(=O)N1CCN(C(=O)c2ccc3c(=O)n(-c4ccc(OC)cc4OC)c(=S)[nH]c3c2)CC1 returned PNC inhibitor 34, 12-hLO inh 0%, HPGD inh -11%, Lamin A splicing 4% and ALDH1A1 block -8%.
Screening Cc1cc(C)c(NC(=O)C2CSCCS2)c(C)c1 (centres undefined) returned PNC inhibitor -14, 12-hLO inh -2%, HPGD inh 22µM*, Lamin A splicing -15% and ALDH1A1 block -4%.
`CCC(=O)N1C(=O)C2(Nc3ccccc3N2)c2ccccc21` gave ALDH1A1 block 5%.
CCOC(=O)C1=C(C)NC(=O)NC1c1cccs1 (centres undefined) was read as Lamin A splicing 0%[46 µM] and ALDH1A1 block 0%.
Screening O=C(Cc1ccccc1)NNC(=S)Nc1ccc(Cl)cc1 returned PNC inhibitor 5, 12-hLO inh -1%, HPGD inh -7%, Lamin A splicing -2% and ALDH1A1 block 25µM*.
For CS(=O)(=O)N1CCC[C@@]2(CCN(Cc3nccs3)C2)C1 the results were 12-hLO inh 3%, HPGD inh -5% and ALDH1A1 block 3%.
N#CCC(=O)Nn1c(=S)[nH]c2ccccc2c1=O was read as ALDH1A1 block 9%.
`COc1cccc2cc(C(=O)NCc3ccco3)c(=Nc3ccc(C(=O)O)cc3)oc12` gave PNC inhibitor inconclusive, 12-hLO inh 2%, HPGD inh inconclusive, Lamin A splicing -6% and ALDH1A1 block 16µM*.
C(=C\c1nnc2c3ccccc3ncn12)/c1ccccc1 was read as PNC inhibitor -97*, 12-hLO inh -3%, HPGD inh -30%, Lamin A splicing inconclusive and ALDH1A1 block inconclusive.
For Cc1nc(N2CCOCC2)nc(N2CCCCC2)c1[N+](=O)[O-] the results were PNC inhibitor inconclusive, 12-hLO inh 1%, HPGD inh -2%, Lamin A splicing -5% and ALDH1A1 block 16µM*.
COc1ccc(NC(=O)C(NC(=O)c2ccc(=O)[nH]c2)c2ccc(OC)cc2)cc1 (centres undefined) was read as PNC inhibitor -109*, 12-hLO inh -3%, HPGD inh -8%, Lamin A splicing -15% and ALDH1A1 block 16%.
`COC(=O)c1cn(-c2ccccc2)nc1-c1ccccc1` gave PNC inhibitor 6, 12-hLO inh 7%, HPGD inh -11%, Lamin A splicing 4% and ALDH1A1 block -11%.
For [O-]/C(=C(\C(=S)NCc1ccccc1)[n+]1ccccc1)c1ccc(Cl)cc1 the results were Lamin A splicing -8%[46 µM] and ALDH1A1 block 8.9µM*.
Screening CC1=NN(c2ccc(Br)cc2)C(=O)/C1=C/c1cccs1 returned PNC inhibitor inconclusive, 12-hLO inh -19%, HPGD inh 14µM*, Lamin A splicing 3% and ALDH1A1 block 2.2µM*.
`O=C(Nc1ccc(N2CCCC2)c(Cl)c1)c1cccnc1` gave PNC inhibitor 252, 12-hLO inh 2%, HPGD inh -26%, Lamin A splicing -8% and ALDH1A1 block 8.9µM*.
`COc1cc(NS(=O)(=O)c2ccc(NC(=S)NC(=O)c3sc4ccccc4c3Cl)cc2)nc(OC)n1` gave PNC inhibitor -20, 12-hLO inh -1%, HPGD inh 25µM*, Lamin A splicing -5% and ALDH1A1 block 11µM*.
For CCOC(=O)C1=C(N)N(c2cc(S(=O)(=O)N3CCOCC3)ccc2Cl)C(=O)C1 the results were Lamin A splicing 2%[46 µM] and ALDH1A1 block 14µM*.
Screening COc1ccc2c(c1)OC/C(=C\c1ccc(OC)c(O)c1)C2=O returned 12-hLO inh -24%, HPGD inh 11µM* and ALDH1A1 block 5.6µM*.
N#Cc1cnn2ccn(C3OC(CO)C(O)C3O)c12 (centres undefined) was read as ALDH1A1 block 17%.
`CCN(C(=O)Cc1c(C(=O)O)c(C)cn1C)c1cccc(Cl)c1` gave Lamin A splicing 14%[46 µM].
c1ccc(-c2cc(-c3nn4c(-c5ccco5)nnc4s3)c3ccccc3n2)cc1 was read as PNC inhibitor 6, 12-hLO inh 1%, HPGD inh inconclusive, Lamin A splicing 19% and ALDH1A1 block inconclusive.
CCOCCCNC(=O)C1CCC(CNS(=O)(=O)c2ccc(Cl)cc2)CC1 (centres undefined) was read as PNC inhibitor -25, 12-hLO inh 3%, HPGD inh -27%, Lamin A splicing 0% and ALDH1A1 block inconclusive.
For COC(=O)c1ccccc1NC(=S)NC(=O)COc1ccccc1 the results were PNC inhibitor 9, 12-hLO inh -2%, HPGD inh -15%, Lamin A splicing 1% and ALDH1A1 block inconclusive.
`CCN(C(=O)CSc1nnnn1C)c1c(N)n(Cc2ccccc2)c(=O)[nH]c1=O` gave Lamin A splicing -4%[46 µM] and ALDH1A1 block 13%.
For CCOc1ccc(C(=O)Nc2nncs2)cc1OCC the results were PNC inhibitor inconclusive, 12-hLO inh 5%, HPGD inh -14%, Lamin A splicing -12% and ALDH1A1 block -5%.
For Cc1[nH][nH]c(=O)c1C(c1c(C)[nH][nH]c1=O)c1cn(Cc2ccccc2Cl)c2ccccc12 the results were PNC inhibitor 25, 12-hLO inh -2%, HPGD inh -10%, Lamin A splicing inconclusive and ALDH1A1 block 0.45µM*.
For COc1ccc(CN2CCc3cc(OC)c(OC)cc3C2)cc1O the results were ALDH1A1 block -11%.
For CC1(C)Cc2nc3nc(SCC(=O)Nc4ccccc4)nc(N)c3cc2CO1 the results were Lamin A splicing -7%[46 µM] and ALDH1A1 block inconclusive.
For CCN(CC)c1ccc(NC(=O)c2ccco2)cc1 the results were PNC inhibitor 15, 12-hLO inh 11%, HPGD inh -16%, Lamin A splicing -1% and ALDH1A1 block -4%.
`Cc1ccc(S(=O)(=O)N2CCCCC2)cc1NC(=O)c1ccc2c(=O)n3c(nc2c1)CCCCC3` gave PNC inhibitor 8, 12-hLO inh -1%, HPGD inh -19%, Lamin A splicing inconclusive and ALDH1A1 block 14µM*.
